Bioassay records from PubChem.
CCHF vOTU inh-1: CCHFV vOTU protease inhibitors, primary screen, biochemical, Pep-AMC substrate, fluorescence. Crimean-Congo hemorrhagic fever virus L polyprotein viral ovarian tumor (vOTU) protease …. inhibition, % at 11.5 µM. hit rate 0.55% among 370,000
GDH-TPI counter-1: GDH-TPI coupling enzyme inhibitors, primary screen, artefact control for M. tuberculosis FBA inhibitor project, biochemical, absorbance, full deck | GDH-TPI coupled enzyme counterscreen, NADH absorbance | inhibition, % at 4.8 µM | hit rate 1.2% among 360,000
FBA Mtb inh: Mtb FBA enzyme inhibitors, primary screen, biochemical, fluorescence, strain H37Rv. hit rate 2.3% among 360,000. purified M. tuberculosis FBA, fluorescence read-out. inhibition, % at 1 µM. Fructose-bisphosphate aldolase (Mycobacterium tuberculosis (strain ATCC 25618 / H37Rv)), …; in the data active means inhibition above about 27%
RecA intein inh: Mtb RecA intein splicing inhibitors, primary screen, biochemical, fluorescence, HTS | Protein RecA (Mycobacterium tuberculosis (strain ATCC 25618 / H37Rv)), P9WHJ3 | cell-free RecA intein splicing | inhibition, % (concentration not given with the values) | hit rate 0.75% among 290,000 | AID 2221, 2009; in the data active means inhibition above about 30%
Target sequence (P9WHJ3 whole entry, looked up): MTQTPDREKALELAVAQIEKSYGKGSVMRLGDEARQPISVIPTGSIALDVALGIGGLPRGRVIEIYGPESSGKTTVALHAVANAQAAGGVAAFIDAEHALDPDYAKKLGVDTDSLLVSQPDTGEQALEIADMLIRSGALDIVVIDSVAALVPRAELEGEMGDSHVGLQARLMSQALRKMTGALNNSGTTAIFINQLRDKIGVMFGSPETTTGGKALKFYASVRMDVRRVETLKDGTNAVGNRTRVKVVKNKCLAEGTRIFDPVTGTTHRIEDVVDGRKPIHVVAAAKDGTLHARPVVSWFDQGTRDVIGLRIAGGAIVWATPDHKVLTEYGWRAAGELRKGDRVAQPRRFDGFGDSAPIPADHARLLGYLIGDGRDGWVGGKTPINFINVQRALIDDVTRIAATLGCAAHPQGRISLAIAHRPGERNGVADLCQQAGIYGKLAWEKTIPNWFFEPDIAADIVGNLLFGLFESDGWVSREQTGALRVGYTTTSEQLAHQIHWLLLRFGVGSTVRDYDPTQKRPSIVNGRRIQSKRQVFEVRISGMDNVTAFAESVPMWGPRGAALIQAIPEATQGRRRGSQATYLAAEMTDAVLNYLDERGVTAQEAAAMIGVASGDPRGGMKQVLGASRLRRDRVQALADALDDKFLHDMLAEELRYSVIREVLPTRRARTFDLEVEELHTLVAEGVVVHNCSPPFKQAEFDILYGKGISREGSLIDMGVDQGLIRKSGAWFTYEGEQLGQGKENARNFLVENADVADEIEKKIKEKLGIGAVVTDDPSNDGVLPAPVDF
Mtb FBA confirm: M. tuberculosis aldolase blockers, biochemical, fluorescence, strain H37Rv, confirmation; inhibition, % at 1 µM; shares compounds with FBA Mtb inh; hit rate 78% among 5,600; purified M. tuberculosis FBA, fluorescence read-out; in the data active means inhibition above about 27%
GDH-TPI counter-2: GDH-TPI coupling enzyme inhibitors, artefact control for M. tuberculosis FBA inhibitor project, biochemical, fluorescence, high throughput | shares compounds with FBA Mtb inh | GDH-TPI coupled enzyme counterscreen | inhibition, % at 1 µM | hit rate 81% among 5,600 | AID 652141, 2013; in the data active means inhibition above about 10%
CCHF vOTU inh-2: CCHFV vOTU protease inhibitors, confirmation, biochemical, Pep-AMC substrate, fluorescence; Recombinant CCHFV vOTU; AID 686976, 2013; shares compounds with CCHF vOTU inh-1; hit rate 17% among 1,900; inhibition, % at 11.5 µM
Numbers stand for hits; - = inactive; . = not tested or not shown; + = active, no number. Rows were chosen to be rich in hits. Some 4.2% of all compounds tested hit in one or more screens of this group. Unless noted, no stated cut-off is given here; in the data, active means inhibition above about 30%; inactive means the rest.

SMILES	CCHF vOTU inh-1	GDH-TPI counter-1	FBA Mtb inh	RecA intein inh	CCHF vOTU inh-2	others
CCCN1C(=O)c2ccccc2NC1c1ccc(Br)cc1 (stereo not given)	-	-	68	-	.	Mtb FBA confirm=68;GDH-TPI counter-2=60
FC(F)(F)Oc1ccc(NC2=NCCCS2)cc1	44.3	-	-	-	-
CCN1C(=O)/C(=C\c2cccc(OC(=O)c3ccco3)c2)SC1=S	-	-	-	-	.
O=C1CC(N2CCN(c3ccccn3)CC2)C(=O)N1CC(c1ccccc1)c1ccccc1 (stereo not given)	37.9	-	-	-	-
COc1ccccc1-c1sc2cc3c(cc2c1-c1ccc(O)cc1)OCO3	30	-	-	.	-
O=C(Nc1cccc2ccccc12)N1CCN(c2ccccc2)CC1	-	-	27.1	.	.	Mtb FBA confirm=115.1;GDH-TPI counter-2=99.9
CCN1C(=O)/C(=C/c2ccc(C)s2)NC1=S	31	-	-	-	-
COc1ccc(NC(=O)COc2coc(CN3c4ccccc4CC3C)cc2=O)cc1 (stereo not given)	-	-	-	-	.
CCN(CC)N=Nc1ccc(S(=O)(=O)Nc2nc(C)cc(C)n2)cc1	-	-	-	-	.
COC(=O)c1cc(=O)nc2sc(-c3ccc(F)cc3)nn12	.	-	-	-	.
CCc1nnc(N/N=C/c2c(C)[nH]c3ccccc23)n1N	112	-	-	-	-
CCc1ccc(CN(C)C(=O)c2cc(COc3cc(C)c(Cl)c(C)c3)on2)nc1	30.1	-	-	-	-
Cc1c(/C=N/NC(N)=O)c2ccccn2c1C(=O)c1ccncc1	32.0	55.8	-	-	-
O=C1CCn2c1c(O)c1ccccc1c2=O	95.0	-	-	.	34.3
COc1cc(/C=N/Nc2nncn2/N=C/c2ccc(O)c(OC)c2)ccc1O	100.3	-	-	.	-
CC(C)N1CCCCC(NC(=O)COCc2ccccc2)C1=O (stereo not given)	-	.	.	.	.
CCC12CCCN3CCc4c(n(c5ccccc45)C(O)(C(=O)OC)C1)C32 (stereo not given)	42	-	-	-	-
O=C(CNc1cccc2ccccc12)c1ccc([N+](=O)[O-])cc1	30	-	28	-	-	Mtb FBA confirm=56;GDH-TPI counter-2=36
CC(NC(=O)C(C)N1c2cccc3cccc(c23)S1(=O)=O)c1ccccc1 (stereo not given)	31.7	-	-	-	-
O=C(NCC(F)(F)F)C1C(=O)Nc2ccccc2C(=O)N1Cc1ccccc1 (stereo not given)	-	.	.	.	.
CCc1nc2c(OCCC3CCCCC3)cccn2c1N(C)C(=O)COc1ccccc1	36	-	-	.	-
COCCc1ccc(OC2(C)CCN(Cc3cccn3-c3nccs3)C2)cc1 (stereo not given)	-	-	-	.	.
CCC1([N+](=O)[O-])COC(c2ccc(OC)cc2)OC1 (stereo not given)	-	-	-	.	.
CCOC(=O)c1c(-c2ccccc2)[nH]c2ccc(O)cc12	34	-	40	-	-	Mtb FBA confirm=55;GDH-TPI counter-2=49
CCOC(=O)C(/C=C(\C#N)C(=O)OCC)=C(/N)N1CCN(c2ccccc2)CC1	32.7	36.2	-	-	-
SMILES	CCHF vOTU inh-1	GDH-TPI counter-1	FBA Mtb inh	RecA intein inh	CCHF vOTU inh-2	others
CCCCn1c(NS(=O)(=O)c2ccccc2)c(C(=O)OCC)c2nc3ccccc3nc21	35	-	53	-	74	Mtb FBA confirm=194;GDH-TPI counter-2=151
O=c1[nH]c2ccccc2nc1-c1ccccc1	-	31	45	-	.	Mtb FBA confirm=79;GDH-TPI counter-2=76
COC(=O)c1sccc1NS(=O)(=O)c1ccccc1[N+](=O)[O-]	-	-	-	.	.
CCc1noc(C)c1C(=O)Nc1ccc(Cl)c(S(=O)(=O)N2CCCCC2)c1	32.0	-	-	-	-
COc1cccc(/C=N/Nc2ccnc(=O)[nH]2)c1O	30.9	35.7	-	-	-
CCOC(=O)C1(CCc2ccccc2)CCN(C(=O)c2cccc(C)n2)CC1	-	-	-	-	.
COc1cc(NC(=O)c2cccnc2SC)cc(OC)c1OC	-	-	-	-	.
Cc1cc(C)nc(N2N=C(c3ccccc3)CC2=O)n1	-	-	-	.	.
C/C(=N\NC(=S)NC1CCCCC1)c1ccc(OC(F)F)cc1OC(F)F	33.1	-	-	-	-
COc1ccc(CN([C@H](CO)CC(C)C)S(=O)(=O)N(Cc2ccccc2)[C@H](CO)CC(C)C)cc1	33.7	-	-	.	-
CCCCOc1ccc(Nc2cc(Cl)ccc2C(=O)O)cn1	36.9	-	-	-	-
CCC(=NCC1CCCO1)c1c(O)n(-c2ccccc2)c(=O)[nH]c1=O (stereo not given)	-	-	-	-	.
O=S1(=O)CCN(Cc2cccnc2)CC1	-	-	-	.	.
CCOc1cc(/C=N/NC(=O)c2ccc(O)cc2)ccc1Oc1nc(Cl)ncc1F	-	-	-	-	.
CCOc1ccc(/C=C2\SC(=S)N(NS(=O)(=O)c3ccccc3)C2=O)cc1OC	40.8	-	-	-	-
COC(=O)C1=CN(CC2CCCO2)C=C(C(=O)OC)C1c1cc(OC)c(OC)c(OC)c1 (stereo not given)	-	-	52	-	.	Mtb FBA confirm=-;GDH-TPI counter-2=-
CCOc1ccc(CCNC(=O)C2CCCN(S(=O)(=O)N3CC(C)CC(C)C3)C2)cc1OCC (stereo not given)	-	-	-	-	.
CC(C)Oc1ccc(S(=O)(=O)N2CCOCC2)cc1NC(=O)CC1OC(=O)c2ccccc21 (stereo not given)	-	-	-	.	.
Cc1cc2c(OCC(CNC(C)(C)C)OC(=O)c3ccccc3)cccc2[nH]1 (stereo not given)	-	.	.	.	.
Nc1cccc2cc(S(=O)(=O)O)ccc12	32	-	39	.	37	Mtb FBA confirm=-;GDH-TPI counter-2=-
O=C(O)CN1C(=O)/C(=C\c2cccc(OCc3ccc(F)cc3)c2)SC1=S	36	-	-	-	-
Nc1ncnc2oc(-c3ccco3)c(-c3ccco3)c12	34	-	31	-	-	Mtb FBA confirm=+;GDH-TPI counter-2=143
O=C(O)c1ccc(N=Nc2c(-c3ccccc3)[nH]oc2=O)cc1	-	-	-	-	.
CCCCCCCCN1C(=O)[C@H](CC(=O)N2CCCCC2)C[C@@]2(C(=O)OC)CCCCC=C12	-	.	.	.	.
Cc1cc(C)cc(N(CC(=O)Nc2ccc(C(F)(F)F)cc2)S(=O)(=O)c2c(C)[nH]c(=O)[nH]c2=O)c1	33	-	-	-	-
